Only some compounds are listed: those with a hit (about 3.2% of all), similar ones and a draw of the others.
p53null 32C kill = selectivity test: cytotoxicity in p53 null cells, permissive temperature | H1299-neo p53 null cells, ATP luminescence, 24 h, 32C | Potency, µM (highest dose often 46.1 µM), for the others: top-dose activity change, negative = cytotoxicity, most hits filed as cytotoxic | 0.62% of 55,000 active | AID 903;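 note: potency is the fitted concentration of half-maximal effect; 0% = DMSO only and -100% = full killing by 100 µM tamoxifen; nearly all actives have a fitted effect of over 55% in size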
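Cytotoxicity: H1299-neo (no p53), 32C, 24 h treatment. Concentrations up to 46 uM. Readout cellular ATP, luminescence. Normalization to DMSO basal and tamoxifen 100 uM maximal kill.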
S16 F2sN tox = cytotoxicity in S16 Pmp22-F2sN Schwann cells | S16 Pmp22-F2sN Schwann cells viability, CellTiter-Glo, 24 h | Potency, µM (series often up to 57.5 µM), inactives show at the top dose activity change, negative = cytotoxicity, usual class: cytotoxic | 0.48% of 43,000 active | AID 1508642; note: potency is the fitted concentration of half-maximal effect; % is set by controls: 0 for no effect and ±100 for the full control effect; nearly all actives have a fitted effect of over 65% in size
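Used to flag compounds lowering reporter output through toxicity, this quantitative HTS measures ATP-based CellTiter-Glo luminescence in S16 Pmp22-F2sN Schwann cells after 24 h compound exposure at 37C.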
PMP22 txn = modulates PMP22 transcription in S16 Schwann cells. S16 Pmp22-F2sN Schwann cells, FLuc/NLuc coincidence luminescence, 24 h. Potency, µM (series often up to 57.5 µM), inactives show top-dose activity change, negative = inhibition, hits mostly inhibitors. 2% of 43,000 active. AID 1508649; active = clear falling dose curves in both reporters; inconclusive = both reporters move, but less clearly or upward; inactive = either reporter flat; the % is the NLuc reporter signal; note: potency is the fitted concentration of half-maximal effect; % is set by controls: 0 for no effect and ±100 for the full control effect
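Schwann cells carrying the coincidence reporter were exposed to library compounds for 24 h at 37C, then lysed and read for FLuc and, after quenching, NLuc luminescence on a CCD imager.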
pS6 MEF inh = mTORC1 pathway inhibition measured by phospho-rpS6; Tsc2-/- p53-/- MEF, phospho-rpS6 immunofluorescence/PI, 24 h; Potency, µM (highest dose often 38.3 µM), inactives show at the highest dose activity change, negative = inhibition, usual class: inhibitors; 0.78% of 44,000 active; AID 493208;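 note: potency is the fitted concentration of half-maximal effect; plate controls were DMSO for no effect and rapamycin for full effect; nearly all actives have a fitted effect of over 50% in size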
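Readout is phospho-S6 Alexa 488 signal normalized to PI per well, reported as % active cells with thresholds set from rapamycin (7.5 nM) and DMSO controls. Cells: Tsc2-/-, p53-/- MEFs, 24 hrs compound at 37 C; PI cell number serves as viability.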
p53null 39C kill = selectivity test: cytotoxicity in p53 null cells, nonpermissive temperature | H1299 p53-null (neo) cells, 39C, ATPlite viability, 24 h | AID 904 | Potency, µM (doses to about 46.1 µM), for the others: top-dose activity, negative = cell killing, most hits filed as cytotoxic | 0.97% of 55,000 active;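 note: potency is the fitted concentration of half-maximal effect; 0% = DMSO only and -100% = full killing by 100 µM tamoxifen; nearly all actives have a fitted effect of over 50% in size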
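Following overnight plating at 37C (600 cells/well), H1299-neo or H1299-p53A138V cells are dosed up to 46 uM. Incubation lasts 24 hr at 39C before ATP detection.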
NLuc saturating = inhibits NanoLuc at saturating substrate, PMP22 counter-screen; shares compounds with PMP22 txn; Secreted NLuc enzyme (filtered S16 cell medium), Nano-Glo luminescence; Potency, µM (highest dose often 57.5 µM), for inactives: at the top dose activity change, negative = inhibition, hits mostly inhibitors; 4% of 690 active; AID 1508638; note: potency is the fitted concentration of half-maximal effect; % is set by controls: 0 for no effect and ±100 for the full control effect
NLuc Km ctr = inhibits NanoLuc under Km conditions, PMP22 counter-screen. secreted NLuc enzyme, coelenterazine luminescence, Km conditions. Potency, µM (highest dose often 57.5 µM), for the others: at the highest dose activity change, negative = inhibition, usual class: inhibitors. AID 1508639. 5% of 690 active. shares compounds with PMP22 txn; note: potency is the fitted concentration of half-maximal effect; % is set by controls: 0 for no effect and ±100 for the full control effect
FLuc ctr PMP22 = counter-screen for PMP22 expression modulators: firefly luciferase inhibition; shares compounds with PMP22 txn; purified P. pyralis FLuc, luminescence, 10 min; Potency, µM (series often up to 57.5 µM), for inactives: at the top dose activity, negative = inhibition, actives largely listed as inhibitors; 690 tested, under 10 active; AID 1508640; note: % of control where 0% means no effect
Target sequence (P08659 whole entry, looked up): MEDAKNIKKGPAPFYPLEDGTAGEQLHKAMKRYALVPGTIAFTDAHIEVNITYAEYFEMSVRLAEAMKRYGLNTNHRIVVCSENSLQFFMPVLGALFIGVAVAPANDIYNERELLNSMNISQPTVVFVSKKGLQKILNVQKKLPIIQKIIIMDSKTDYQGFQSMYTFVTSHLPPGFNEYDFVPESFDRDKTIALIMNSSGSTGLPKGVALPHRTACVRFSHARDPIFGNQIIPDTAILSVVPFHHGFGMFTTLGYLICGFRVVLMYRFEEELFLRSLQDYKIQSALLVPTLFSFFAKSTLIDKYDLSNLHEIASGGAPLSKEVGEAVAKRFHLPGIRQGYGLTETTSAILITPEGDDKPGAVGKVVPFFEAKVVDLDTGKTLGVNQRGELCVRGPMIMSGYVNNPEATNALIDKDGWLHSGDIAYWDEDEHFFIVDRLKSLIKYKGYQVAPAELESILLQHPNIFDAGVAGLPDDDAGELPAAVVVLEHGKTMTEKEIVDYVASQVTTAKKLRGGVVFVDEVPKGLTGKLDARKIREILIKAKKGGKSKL
S16 viab conf = confirmation of cytotoxicity in S16 Pmp22-F2sN Schwann cells (luciferase reporters placed in the Pmp22 gene) | 7% of 690 active | shares compounds with PMP22 txn | Potency, µM (titrated, usually from 57.5 µM), for inactives: at the top dose activity change, negative = viability loss, actives largely listed as cytotoxic | S16 Schwann cells viability, CellTiter-Glo ATP luminescence, 24 h | AID 1508641; note: potency is the fitted concentration of half-maximal effect; % is set by controls: 0 for no effect and ±100 for the full control effect
PMP22 txn conf = confirmation of modulators of PMP22 gene transcription in S16 cells; 22% of 690 active; Potency, µM (doses to about 57.5 µM), for the others: at the highest dose activity change, negative = inhibition, actives largely listed as inhibitors; S16 Schwann cells Pmp22-F2sN, dual luciferase, 24 h; shares compounds with PMP22 txn; active = clear falling dose curves in both reporters; inconclusive = both reporters move, but less clearly or upward; inactive = either reporter flat; the % is the FLuc reporter signal; note: potency is the fitted concentration of half-maximal effect
PMP22 prot conf = rat PMP22 protein level modulation, confirmatory | Potency, µM (titrated, usually from 27.9 µM), without a hit: top-dose activity change, negative = inhibition, usual class: inhibitors | S16 Schwann cells Pmp22-HiBiT, luminescence, 48 h | 95 tested, under 10 active | shares compounds with PMP22 txn
Target sequence (P25094 whole entry, looked up): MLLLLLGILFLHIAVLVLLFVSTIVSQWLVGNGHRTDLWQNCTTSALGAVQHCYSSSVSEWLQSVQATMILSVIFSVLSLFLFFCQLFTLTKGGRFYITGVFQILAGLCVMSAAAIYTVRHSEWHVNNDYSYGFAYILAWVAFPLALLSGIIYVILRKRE
Starred values were filed as active, the others as inactive; ? = inconclusive; . = no result shown. Unless noted, calls come from the whole dose curve; as a rule, active = well fitted curve in the direction sought with a large enough effect; inconclusive = small, poorly fitted or top-dose-only effect, or another doubt; inactive = no such curve, though single readings can be large; an effect the other way counts as inactive or inconclusive.

SMILES | p53null 32C kill | S16 F2sN tox | PMP22 txn | pS6 MEF inh | p53null 39C kill | NLuc saturating | NLuc Km ctr | FLuc ctr PMP22 | S16 viab conf | PMP22 txn conf | others
Cc1c(C(=O)NCc2cccc(Cl)c2)sc2nc[nH]c(=O)c12 | 13.8% | -3.7% | ? | -14.4% | 5.0% | ? | -17.8% | -1.0% | ? | 13.3%
CCOc1ccccc1NC(=O)CSc1nc2c(oc3ccccc32)c(=O)n1Cc1ccco1 | 1.6% | ? | 11.3µM* | -3.7% | -4.2% | -15.7% | 2.1% | -6.8% | 1.7% | -32.9%
Cc1ccc(CNC(=O)c2c[nH]n3c(=O)c(Cc4ccc(Cl)cc4)c(C)nc23)cc1 | ? | -11.8% | -24.0% | -19.3% | ? | . | . | . | . | .
CCc1ccc(-n2nc(CO)c(C(=O)NCC(c3ccccc3)c3ccccc3)n2)cc1 | -0.2% | 1.1% | -27.0% | 1.6% | -13.6% | . | . | . | . | .
CCOC(=O)c1ccc(N2C(=O)c3n[nH]c(-c4cccs4)c3C2c2ccc(O)c(OC)c2)cc1 (configuration not stated) | 16.8% | ? | 16µM* | ? | 41.8% | ? | ? | -9.4% | -18.5% | ?
O=C(NCCCc1nc2ccccc2n1Cc1ccc(Cl)cc1Cl)c1ccco1 | 0.9% | . | . | -1.8% | -0.1% | . | . | . | . | .
CCc1ccc(-n2c(=O)c3cccnc3n2CC(=O)NCc2ccccc2)cc1 | 21.6% | -5.2% | ? | 0.0% | 39.8% | . | . | . | . | .
Cc1cc(Nc2ccc(Br)cc2)n2nc(-c3ccccc3C)nc2n1 | 21.3% | ? | ? | -0.6% | 0.1% | . | . | . | . | .
N#Cc1c(-n2ncnc2-c2ccc(F)cc2)sc2c1CCCCC2 | 10µM* | 2.4% | -11.5% | 2.9% | ? | . | . | . | . | .
COc1ccc(NC(=O)c2nc(S(=O)(=O)Cc3ccc(C)cc3)ncc2Cl)cc1 | -20.7% | ? | 11.3µM* | 3.69µM* | ? | -11.2% | -15.3% | 3.4% | ? | 5.77µM* | PMP22 prot conf=-8.6%
O=C(Nc1cccc(NC(=O)c2ccccc2F)c1)c1ccccc1 | -3.6% | ? | 0.1% | 11.8% | 20.1% | . | . | . | . | .
CCCNc1c(NC(=O)c2ccc(OCCC)cc2)c(=O)oc2ccccc12 | 2.7% | -0.3% | -2.3% | -17.7% | 9.5% | . | . | . | . | .
COc1cc(NS(=O)(=O)c2ccc3[nH]c4c(c3c2)CCCCCC4)cc(OC)c1 | 50.5% | -17.0% | ? | ? | 9.9% | . | . | . | . | .
CC(C)Cn1c(-c2cccc(Br)c2)nc2ccccc21 | 16.5% | -15.7% | ? | -0.2% | -3.5% | . | . | . | . | .
O=C(CSc1nc2nccnc2c(=O)n1CCc1c[nH]c2ccccc12)Nc1ccc(F)cc1 | -1.9% | 11.9% | 6.96µM* | 6.4% | -9.0% | ? | ? | -13.9% | 6.8% | -39.5%
Cc1ccc(NC(=O)N2CCC(c3ccccc3)C2)cc1C (configuration not stated) | ? | 2.3% | 9.0% | -7.9% | ? | . | . | . | . | .
CCCC1=Nc2cc(C(=O)NCc3ccccc3)ccc2Sc2ccccc21 | 18.0% | ? | 11.5µM* | ? | 12.9% | . | . | . | . | .
COc1ccc(C(=O)Nc2ccc3nc(SCC(=O)N4CCc5ccccc54)sc3c2)cc1 | -25.3% | 21.4% | -25.8% | 0.0% | 5.4% | . | . | . | . | .
COc1ccc(Cl)cc1C(=O)NCc1cnn(C)c1C | 6.2% | . | . | . | 9.7% | . | . | . | . | .
CCc1ccc(CNc2ncc(-c3cccc(OC)c3)n2C)cc1 | -18.7% | ? | ? | 13.1µM* | -20.5% | -8.5% | -6.6% | -10.3% | ? | ?
CCS(=O)(=O)c1ncc(Cl)c(C(=O)NCc2ccccc2)n1 | ? | ? | 8.43µM* | 2.61µM* | -14.8% | -7.4% | -19.9% | 3.3% | 15.3µM* | 6.9µM*
NC(=O)C1CCN(c2ncnc3c2cnn3-c2ccccc2)CC1 | -7.1% | 0.1% | -0.3% | -5.5% | 9.6% | . | . | . | . | .
CC(C)CCNC(=O)CSc1c2c(nc3ccc(Cl)cc13)CCCC2 | 16.1% | ? | 14.1µM* | ? | 63.6% | ? | -12.8% | 4.3% | -1.7% | ?
COc1ccccc1CN1C(=O)C(=O)c2cccc(C)c21 | -5.1% | ? | -71.4% | -2.1% | -12.4% | . | . | . | . | .
COCCCNC(=O)Cn1cc(C(=O)c2cccs2)c2ccccc21 | -2.5% | . | . | . | 0.7% | . | . | . | . | .
Cc1ccc(C)c(NC(=O)Cn2c(=O)n(Cc3ccco3)c(=O)c3oc4ccccc4c32)c1 | 2.4% | -2.4% | 11.9µM* | 5.3% | -1.4% | -16.9% | 2.8% | -0.1% | -23.9% | ?
CCn1c(CN2CCCCC2)nc2cc(NC(=O)COc3ccccc3C(C)(C)C)ccc21 | 0.4% | 2.0% | 13.9µM* | -1.1% | -2.0% | -11.0% | 2.1% | 1.0% | 1.4% | ?
CCOc1ccc(-c2nnc(SCC(=O)NCc3ccc(C)cc3)nc2-c2ccc(OCC)c(OC)c2)cc1OC | -1.9% | -21.5% | -12.9% | 0.2% | 14.2% | . | . | . | . | .
CC(=O)c1ccc(NC(=O)COc2ccccc2-c2nc(C(C)C)no2)cc1 | -4.6% | 2.1% | 12.6µM* | -3.2% | 1.2% | -8.6% | 5.9% | -10.5% | -32.6% | -27.3%

From PubChem
